# Laboratory results reported in PubChem BioAssay (NCI).
# Compounds without any hit were thinned out: in the full panel of roughly 83,000, 20% have a hit.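 Interpretation: 100, growth as untreated; towards 0, rising growth inhibition; 0, no net growth; 0 to -100, cell death. Compounds scoring below 10 were considered active.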 Values without a mark were called inactive. Calls of active or inactive are those of the source.
# How the values were obtained:
# Experiment in all cases: NCI-60 one-dose screen, 48 h (100 = growth as untreated, 0 = no growth, -100 = all killed)
# Conditions in all cases: 10 µM unless noted
# SK-MEL-2 melanoma = tested on: SK-MEL-2 melanoma
# EKVX NSCLC = tested on: EKVX NSCLC
# SN12C renal = tested on: SN12C renal
# UO-31 renal = tested on: UO-31 renal
# TK-10 renal = tested on: TK-10 renal
# ACHN renal = tested on: ACHN renal
# CAKI-1 renal = tested on: CAKI-1 renal
# A498 renal = tested on: A498 renal
# CCRF-CEM leukemia = tested on: CCRF-CEM leukemia
# MOLT-4 leukemia = tested on: MOLT-4 leukemia
# SR leukemia = tested on: SR leukemia
# OVCAR-8 ovarian = tested on: OVCAR-8 ovarian
# OVCAR-5 ovarian = tested on: OVCAR-5 ovarian
# OVCAR-4 ovarian = tested on: OVCAR-4 ovarian
# SK-OV-3 ovarian = tested on: SK-OV-3 ovarian
# IGROV1 ovarian = tested on: IGROV1 ovarian
# OVCAR-3 ovarian = tested on: OVCAR-3 ovarian
# HS 578T breast = tested on: HS 578T breast
# RPMI-8226 leukemia = tested on: RPMI-8226 leukemia
# NCI/ADR-RES ovarian = tested on: NCI/ADR-RES ovarian
Compound,growth (SK-MEL-2 melanoma),growth (EKVX NSCLC),growth (SN12C renal),growth (UO-31 renal),growth (TK-10 renal) [%],growth (ACHN renal),growth (CAKI-1 renal),growth (A498 renal),growth (CCRF-CEM leukemia),growth (MOLT-4 leukemia),growth (SR leukemia),growth (OVCAR-8 ovarian) [%],growth (OVCAR-5 ovarian) [%],growth (OVCAR-4 ovarian) [%],growth (SK-OV-3 ovarian) [%],growth (IGROV1 ovarian),growth (OVCAR-3 ovarian),growth (HS 578T breast),growth (RPMI-8226 leukemia),growth (NCI/ADR-RES ovarian)
Cc1ccccc1C(=O)NN,99.9%,108%,108%,70.7%,105,106%,98.3%,117%,100%,92.3%,86.2%,109,121,117,98.8,85.8%,126%,106%,,
Cc1ccc(/C=N\NC(=O)c2[nH]c3ccc(F)cc3c2-c2ccccc2)cc1,23.2%,38%,41.5%,32.1%,72.5,38.5%,1.21% (active),19%,18.4%,28.2%,19.7%,16.6,62.5,46.8,20.4,91.4%,-32.3% (active),16.7%,,
CCCCCCNC(=O)Oc1ccc(/C(=C(\C)c2ccc(Cl)cc2)c2ccc(OCCN3CCCCC3)cc2)cc1,86.4%,52.8%,55.9%,32.6%,89.6,76.3%,63.8%,76.1%,34%,10.9%,-22.4% (active),,72,36.7,56.3,54.8%,58.4%,65.2%,17.7%,63.5%
C=C1C(=O)O[C@H]2[C@H]1CC/C(COC(=O)NCCOCCOCC(=O)Nc1ccc(OC)c(C(N)=O)c1O)=C\CC[C@@]1(C)O[C@@H]21,72.5%,84.1%,66%,74.9%,45.5,40.8%,82%,92.5%,-4.37% (active),17%,7.91% (active),,90.9,71,109,24.7%,45.8%,90.1%,16%,94.6%
CCOC(=O)Nc1ccc(-c2nc(-c3cccc(OCCN4CCOCC4)c3)c(-c3ccnc(Br)c3)[nH]2)cc1,40.2%,61.1%,59.9%,21.5%,87.4,43.9%,51.3%,49.9%,26.4%,7.57% (active),-12.9% (active),43.8,66.9,52.7,80.8,63.6%,48.6%,,,
Cc1c(C(=O)NCCCc2ccccc2)sc2ncc(-c3ccc(Br)cc3)n12,115%,106%,98.7%,92%,135,103%,101%,110%,96.8%,99.8%,106%,105,107,111,99.5,100%,112%,,,
C(=N/Nc1ncnc2nc[nH]c12)/c1ccccn1,71.5%,24.9%,36.6%,3.16% (active),56.1,23.4%,-25.4% (active),55%,23.7%,22.2%,25.7%,28.5,50.8,31.9,28.9,-8.74% (active),51%,64.1%,,
COc1ccn2c(C(C)=O)cc(C(=O)c3ccc4c(c3)Sc3ccccc3N4)c2c1,27.3%,37.6%,25.3%,28.3%,29.6,20.7%,15.9%,-17.8% (active),8.15% (active),13.1%,5.07% (active),,36.9,50.2,18.8,34.9%,-47.8% (active),,11.1%,12.7%
CCc1ccc(Oc2c(-c3ccc(OCc4ccc(Cl)cc4)cc3O)n[nH]c2C(F)(F)F)cc1,11.4%,15.7%,15.3%,-10.4% (active),16.1,5.7% (active),29.6%,11.2%,11.7%,-3.23% (active),12.7%,,85.9,16.5,27,22%,0.589% (active),,1.99% (active),16.5%
Cc1ccc(C(=O)NN2C(=O)CSC2c2ccc(Cl)cc2)cn1 (stereo not drawn),102%,110%,91.4%,21.8%,128,96.5%,80.7%,164%,117%,82.2%,80.8%,,92.3,101,97.1,54.8%,111%,130%,113%,93.2%
COc1ccc(N)c(N)c1,121%,105%,100%,75.3%,113,97.3%,94.4%,95.1%,83.1%,96.2%,121%,108,110,103,96.9,107%,125%,110%,,
COc1ccc2[nH]c(-c3ccccc3)c(/C=C(\C#N)S(=O)(=O)c3ccccc3)c2c1,87%,56.7%,67%,70.2%,92.4,71.6%,76.6%,57.2%,36.2%,17.4%,2.79% (active),60.7,101,12.5,73.3,67%,45.1%,67.3%,,30.5%
O=C(Nc1ccc(I)cc1F)c1cc(I)ccc1O,-19.3% (active),6.21% (active),-10.4% (active),-9.71% (active),14.7,-5.98% (active),3.29% (active),-49.1% (active),15.3%,-10% (active),3.39% (active),12.7,21.6,22.3,13.9,18.4%,4.35% (active),3.07% (active),,5.58% (active)
CNC(=O)c1cc(-n2ccc3cc(NC(=O)c4ccc(N5CCOCC5)c(C(F)(F)F)c4)ccc32)ccn1,91.1%,83.9%,64.3%,50.2%,86.8,61.5%,63.6%,25.9%,30.1%,34.6%,24.8%,27.7,79.1,64.4,91.2,77.7%,63.9%,47.1%,,45.7%
COc1ccc(/C=C(/C#N)n2nnc3cccc(F)c32)cc1,-10.4% (active),36.8%,28.9%,26.2%,46.5,31.5%,22.8%,-7.93% (active),21.3%,13.8%,7.75% (active),10.7,19.7,29.9,29,34.4%,-18.6% (active),-16.4% (active),,-29.6% (active)
NCCOc1ncccc1/C=C1\C2C=CC=CC2C2C=CC(F)=CC12 (stereo not drawn),113%,43.9%,-3.7% (active),-0.645% (active),41.7,-34% (active),25%,17.2%,3.62% (active),0.118% (active),0.916% (active),25.7,31.3,68.3,20.1,29.9%,35%,61.5%,,27.8%
O=C(Nc1c2ccccc2nc2ccccc12)c1ccccc1CN1C(=O)c2ccccc2C1=O,43%,43.1%,34.6%,6.41% (active),45.6,10.8%,19.1%,-18.9% (active),40.8%,14.9%,30.5%,31.3,40.1,44.8,35.6,21.4%,34.1%,21%,,29.3%
